High-throughput results as filed in PubChem.
FLuc inh: inhibitors of firefly (Photinus pyralis) luciferase; purified P. pyralis luciferase, luminescence, biochemical; Potency, µM (top dose mostly 115 µM), hits mostly inhibitors; hit rate 2.5% among 76,000; further: nearly all actives have a fitted effect of over 65% in size
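Biochemical qHTS: compound (6-point titration) added to 10uM D-luciferin plus 10uM ATP in Tris acetate pH 7.5 buffer with Mg, Tween-20 and BSA, then purified enzyme at 10nM; light output imaged.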
HEK cytotox: kills HEK 293 cells; HEK 293 viability, ATP luminescence (CellTiter-Glo), 48-72 h; Potency, µM (top dose mostly 115 µM), usual class: inhibitors; hit rate 6.6% among 94,000; AID 1345083; further: nearly all actives have a fitted effect of over 60% in size
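qHTS cytotoxicity; HEK 293, 250 cells/well; compound pinned; 48 or 72 hr, 37 degree Celsius, 5% CO2, 95% humidity; CellTiter-Glo, 10 min RT; luminescence (ATP).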
hNpr1 antagonist: blocks ANP-stimulated signaling of human Npr1 receptor. P16066. HEK293 hNpr1 GloSensor cGMP, ANP-stimulated luminescence. Potency, µM (titrated, usually from 46.3 µM), actives largely listed as inhibitors. hit rate 1.6% among 76,000. AID 1347048; calls by dose curve; further: nearly all actives have a fitted effect of over 60% in size
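HEK293 cells stably expressing human Npr1 and cGMP GloSensor pGS-40F, loaded 2 h with 2% GloSensor reagent, given compound 30 min at room temperature. Luminescence read before and 20 min after 0.1 nM hNppA.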
3T3 cytotox: cytotoxic compounds in NIH 3T3 cells. Potency, µM (titrated, usually from 96.7 µM), actives largely listed as inhibitors. NIH 3T3 viability, CellTiter-Glo ATP luminescence, 48-72 h. AID 1345082. hit rate 4.3% among 94,000; further: nearly all actives have a fitted effect of over 55% in size
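ATP-dependent luminescence (CellTiter-Glo) served as the viability signal for NIH 3T3 cells treated with compound for 48 or 72 hr at 37 °C.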
Of the large screens only hits and unclear results are named; the others gave an inactive call; ! = not confirmed by another sample. A selection: hits, their analogues and other compounds. The true share with any hit is near 11%. Unless noted, the call rests on the fitted dose curve; in most records, active means well fitted curve in the direction sought with a large enough effect; inconclusive means small, poorly fitted or top-dose-only effect, or another doubt; inactive means no such curve, though single readings can be large; an effect the other way counts as inactive or inconclusive.

O=C(c1cc(F)ccc1F)N1CCC(n2cc(-c3nc(-c4ccccc4)no3)nn2)CC1	HEK cytotox inconclusive, 3T3 cytotox inconclusive
CCOCC(=O)N1CCc2nc3cc(-c4ccc(OC)cc4)[nH]n3c(=O)c2C1	FLuc inh inconclusive, HEK cytotox inconclusive, 3T3 cytotox inconclusive
CC(Nc1ccc(-c2nc(CCCc3ccccc3)no2)cn1)c1cnn(C)c1 (stereo not drawn)	FLuc inh 15.8µM, HEK cytotox inconclusive, 3T3 cytotox inconclusive
COc1ccc(C(=O)NC2CCN(C(=O)c3ccc(-c4cncnc4)cc3)CC2)cc1	none (no result: FLuc inh, hNpr1 antagonist)
CS(=O)(=O)N(Cc1cccnc1)C1CN(C(=O)Nc2ccc3c(c2)OCCO3)C1	FLuc inh 35µM
Cc1noc(C)c1[S+](=O)([O-])N1CCC(C(=O)C2CCC(N3Cc4cccn4C3=O)CC2)CC1 (stereo not drawn)	none (no result: FLuc inh, hNpr1 antagonist)
COCC(=O)N1CCN(S(=O)(=O)c2ccccc2)C[C@@H]1C(=O)N[C@@H](Cc1ccc(OC)cc1)C(=O)OC	none
COCc1cc(=O)n(CC(=O)Nc2cccc(OC)c2)c(N2CCOCC2)n1	none
Cc1ccccc1C(=O)N1CCC(C(=O)N2CCC(N3CCOCC3=O)CC2)CC1	none (no result: FLuc inh, hNpr1 antagonist)
O=C(c1ccc(Br)o1)N1CCCN(c2cc(-c3ccc(Cl)cc3)[nH]n2)CC1	HEK cytotox inconclusive, hNpr1 antagonist inconclusive, 3T3 cytotox 40µM
Cc1cccc(N2CCN(C(=O)c3ccc4c(c3)N(C)C3CCCCCN3C4=O)CC2)c1 (stereo not drawn)	HEK cytotox 40µM, 3T3 cytotox inconclusive
CC(=O)Nc1ccc(NC(=O)Cn2ccn3nc4c(c3c2=O)CCCCC4)cc1	HEK cytotox 35µM, 3T3 cytotox inconclusive
Cc1nn2c(c1-c1cccnc1N1CCOCC1)N(Cc1ccccc1F)CCC2	HEK cytotox inconclusive, 3T3 cytotox inconclusive
C#CCNC(=O)c1cc(-c2cccc(C(F)(F)F)c2)c2nncn2n1	HEK cytotox 10µM, 3T3 cytotox inconclusive (no result: FLuc inh, hNpr1 antagonist)
Cc1ccc(-n2nc(C)c([C@@H]3C=C[C@@H](NCc4ccc(N(C)C)cc4)C3)c2C)cc1Cl	FLuc inh 25µM, HEK cytotox 8.9µM, hNpr1 antagonist inconclusive, 3T3 cytotox 7.9µM
Fc1ccccc1Nc1cnc2ccc(-n3ccnc3)nn12	HEK cytotox inconclusive, 3T3 cytotox inconclusive
Cc1nn(-c2ccc(C(C)C)cc2)c(C)c1[C@@H]1C=C[C@@H](NCc2cccc(C#N)c2)C1	FLuc inh inconclusive, HEK cytotox 25.1µM, 3T3 cytotox inconclusive
CC1(c2ccccc2)N(Cc2ccccc2)C(=O)OC12CCN(Cc1cccnc1)CC2 (stereo not drawn)	HEK cytotox inconclusive, 3T3 cytotox 100µM
CCN1c2cc(C(=O)Nc3cccc(OC)c3)ccc2C(=O)N2CCCC21 (stereo not drawn)	HEK cytotox inconclusive
O=C(NCCCN1CCOCC1)c1ccc(-c2ccc(N3CCCCCC3)nc2)cc1	FLuc inh inconclusive, HEK cytotox 35µM, 3T3 cytotox inconclusive
O=C(C1CCCCN1Cc1ccc(-c2ccsc2)cc1)N1CCOCC1 (stereo not drawn)	HEK cytotox inconclusive (no result: FLuc inh, hNpr1 antagonist)
CNC(=O)[C@@H]1CCCN1c1nccc(Nc2ccccc2OC)n1	none (no result: FLuc inh, hNpr1 antagonist)
CCN1CCN(c2ccc(-c3nc(CCCc4ccccc4)no3)cn2)CC1	FLuc inh inconclusive, HEK cytotox inconclusive, 3T3 cytotox inconclusive
CC(=O)Nc1cc(C2CC2)nn1-c1ccccc1	none (no result: FLuc inh, hNpr1 antagonist)
COc1ccc(C(C)NC(=O)C2(c3ccc(NS(C)(=O)=O)cc3)CCCCC2)cc1 (stereo not drawn)	none
C=CCn1cc2c3c(cccc31)[C@H](CC(C)C)N[C@H](C(=O)N1CCN(C)CC1)C2	HEK cytotox 79.4µM, 3T3 cytotox 63.1µM
O=C(C1CCCN1C(=O)NC1CCCC1)N1CCC(N2Cc3ccccc3C2=O)CC1 (stereo not drawn)	none (no result: FLuc inh, hNpr1 antagonist)
COc1ccc(OCC2(C)COc3ccc(C(=O)N(C)CCN(C)C)cc3N2)cc1 (stereo not drawn)	3T3 cytotox inconclusive
CC(C)C[C@@H]1N[C@H](C(=O)N2CCC(O)(c3ccccc3)CC2)Cc2cn(C)c3cccc1c23	HEK cytotox inconclusive, 3T3 cytotox 31.6µM
CNC(=O)c1cc(C2CC2)nc2onc(C3CCCN3C(=O)c3ccccc3C)c12 (stereo not drawn)	none (no result: FLuc inh, hNpr1 antagonist)
CCc1nn(-c2ccc(F)cc2)c(Oc2ccccc2)c1CCC(=O)NCC1CCCO1 (stereo not drawn)	HEK cytotox 39.8µM, hNpr1 antagonist inconclusive, 3T3 cytotox 31.6µM
CN(CC1CCOCC1)S(=O)(=O)c1ccc2c(c1)CCCC2	HEK cytotox inconclusive, hNpr1 antagonist inconclusive, 3T3 cytotox inconclusive
Clc1cnccc1CN1CCNc2cc(-c3ccccc3)ncc2C1	FLuc inh 28µM, HEK cytotox inconclusive, 3T3 cytotox inconclusive
O=C(NCc1ccccc1F)C1CCc2nnc(-c3cccc(C(F)(F)F)c3)n21 (stereo not drawn)	none (no result: FLuc inh, hNpr1 antagonist)
O=C(Nc1ccc2c(c1)OCCO2)N1CCC(Cc2nc(-c3ccncc3)n[nH]2)CC1	FLuc inh 79µM
Cn1ncc2c(C(=O)NCCc3ccc(Cl)cc3)cc(-c3ccc(Cl)nc3)nc21	none (no result: FLuc inh, hNpr1 antagonist)
O=C(c1cn(C/C=C/c2ccccc2)nn1)N1CCCN(C2CCCCC2)CC1	HEK cytotox inconclusive
COc1ccccc1-c1ccc2ncc(Nc3ccc(CN4CCN(C)CC4)cc3)n2n1	HEK cytotox 50µM, 3T3 cytotox 25µM
COc1ccc(C(=O)N2CCCC2c2nc(CCOc3cccc(C)c3)no2)cn1 (stereo not drawn)	HEK cytotox inconclusive
Cc1ccc(C2Cn3nnc(C(=O)N4CCC(C(=O)NCc5ccccc5F)CC4)c3CO2)cc1 (stereo not drawn)	FLuc inh 22µM
Cc1ccc(C2Cn3cnc(C(=O)N4CCC(C(=O)NCCc5ccccc5)CC4)c3CO2)cc1 (stereo not drawn)	FLuc inh inconclusive
Cc1ccc([S+](=O)([O-])NCCNC(=O)c2cccc(-c3ncccc3C#N)c2)cc1	none (no result: FLuc inh, hNpr1 antagonist)
COc1ccccc1C(=O)NCc1c[nH]c2ncccc12	none
O=C(NC1CCN(c2nccc(Nc3ccccc3Cl)n2)CC1)C1CC1	HEK cytotox inconclusive, 3T3 cytotox 28µM (no result: FLuc inh, hNpr1 antagonist)
COc1ccc(C(=O)N2CCc3ccc(C(=O)NCc4cccc(OC)c4)cc32)cc1	HEK cytotox 79µM, 3T3 cytotox inconclusive
CCOc1ccccc1NC(=O)N1CCC2(CC1)CC2c1noc(C)n1 (stereo not drawn)	none (no result: FLuc inh, hNpr1 antagonist)
COc1ccc(NC(=O)C2CCc3nnc(CN[S+](C)(=O)[O-])n32)cc1 (stereo not drawn)	none (no result: FLuc inh, hNpr1 antagonist)
COc1ccc2nc(C[C@@H]3C[C@@H](C(C)C)[C@H](CNCc4ccc(NC(C)=O)cc4)C=C3C)[nH]c2c1	HEK cytotox inconclusive, 3T3 cytotox 39.8µM
O=C(Nc1ccc(F)cc1)C1CCCN(Cc2cccc(-c3cccs3)c2)C1 (stereo not drawn)	HEK cytotox 39.8µM, 3T3 cytotox inconclusive (no result: FLuc inh, hNpr1 antagonist)
COc1ccc(CN2CC(c3nc(Cc4cccnc4)no3)C2)c(OC)c1	HEK cytotox inconclusive, hNpr1 antagonist inconclusive, 3T3 cytotox 16µM
CN1Cc2ccccc2NCCC1=O	3T3 cytotox inconclusive (no result: FLuc inh, hNpr1 antagonist)
Cc1nc(-c2cccc(Cl)c2)n(CC(=O)NCc2ccc(F)cc2)c(=O)c1CCO	HEK cytotox inconclusive, 3T3 cytotox inconclusive
